Compounds without any hit were thinned out: in the full panel of roughly 83,000, 20% have a hit.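 Single-concentration screen, 48 h exposure, 96-well plates. Endpoint: percent growth. Below 10 = active.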 Values without a mark were called inactive. Active and inactive are the calls of the source.

The test system of one assay is HCT-15 colon. The experiment in a line: NCI-60 one-dose screen, 48 h (100 = growth as untreated, 0 = no growth, -100 = all killed). Conditions: 10 µM unless noted.
For `N#Cc1c(-c2ccccc2Cl)cc(-c2c[nH]c3ccccc23)[nH]c1=O`, the growth is 48.7%.

On to `CN1CCN(/C(=N\c2sc(-c3ccccc3)nc2-c2ccccc2)c2ccccc2)CC1`, for which the growth is 16.7%.

In the case of `COc1ccc(-c2cc(C(=O)NCc3ccccc3)nn2-c2ccc(S(C)(=O)=O)cc2)cc1OC`, the growth is 108%.

Consider `O=C(COc1ccc(NC(=O)Nc2ccc(Cl)c(Cl)c2)cc1)N=Nc1c(O)[nH]c2ccc(Cl)cc12`, for which the growth is 30.6%.

Turning to `C=C1CC[C@@H]2[C@]3(C)COC(c4cn(-c5ccccc5)nc4-c4ccccc4)O[C@@H]3CC[C@@]2(C)[C@@H]1C/C=C1/C(=O)OC[C@H]1O` (stereo partly specified), the growth is -87% (active).

As to `CC(=O)Nc1cccc(-c2nc3cc(-c4ccc(O)cc4)ccc3n2C)c1`, the growth was 41.6%.

For the compound `O=C(/C=C/c1ccc(-c2ccccc2)cc1)c1nc2ccccc2n1Cc1ccc(F)cc1`, the growth is 22.8%.

As to `Cc1cc2nc3c4ccccc4n(CCNCCN(C)C)c3nc2cc1C`, the growth was 8.66% (active).

In the case of `c1ccc(-c2csc(Nc3cccc(Nc4nc(-c5ccccc5)cs4)c3)n2)cc1`, the growth is 30.5%.

On to `O=C(N/N=C/c1ccc(-c2ccc(O)cc2)s1)c1[nH]c2ccc(Br)cc2c1-c1ccccc1`, for which the growth was 6.81% (active).

Take `COCOc1cc2c(=O)c(C)c(C(=O)N[C@@H](Cc3ccccc3)C(O)C(=O)NCc3ccccc3)oc2cc1OC` (stereo partly specified): the growth is 84.3%.

As to `COc1cc2oc(-c3cccc(C(=O)Nc4ccc(Cl)cc4)c3)cc(=O)c2c(OCCNC(=O)[C@@H](N)CCC(=O)O)c1OC`, the growth is 78%.

In the case of `Cn1cc(-c2nc(N)nnc2-c2c[nH]c3ccc(Br)cc23)c2cccnc21`, the growth was 33.2%.

Take `O=C1c2c(c3c4cc(F)ccc4oc3c3[nH]c4ccc(Br)cc4c23)C(=O)N1O`: the growth is 48.1%.

Consider `CCCCNC(=S)Nc1ccc(OCc2nc3ccccc3[nH]2)cc1`, for which the growth is 47.9%.

Turning to `COc1cc(-c2ccc(/C=N/NC(=O)c3[nH]c4ccc(Br)cc4c3-c3ccccc3)s2)cc(OC)c1OC`, the growth was 66%.

As for `C=C1CC[C@@H]2[C@]3(C)COC(c4cn[nH]c4-c4ccc(C)cc4)O[C@@H]3CC[C@@]2(C)[C@@H]1C/C=C1/C(=O)OCC1O` (stereo partly specified), the growth was -72.9% (active).

As to `COc1cc2c(c(OC)c1OC)C(=O)CC(c1cccc(NC(=O)c3cc(N)ccc3Cl)c1)O2` (stereo unspecified), the growth was 22.3%.

For `COc1cc2c(c(OC)c1OC)C(=O)CC(c1cccc(NC(=O)c3cccc(NC(=O)[C@H](C)NC(=O)OC(C)(C)C)c3)c1)O2` (stereo partly specified), the growth is 44.2%.

For the compound `C=C1CCC2C3(C)COC(c4cc(F)cc(F)c4)OC3CCC2(C)C1CC(O)C1=CCOC1=O` (stereo unspecified), the growth was 7.8% (active).

For `O=C(/C=C/c1ccc(O)c(O)c1)NC1CCOC1O` (stereo unspecified), the growth was 94.6%.

As for `C/C(=N\N=C1/C(=O)Nc2ccc(Cl)cc21)c1ccc2c(c1)Nc1ccccc1S2`, the growth was 0.895% (active).

With `CC(C)CCNC(=O)N/C(N)=N/c1nc2ccccc2s1`, the growth was 48.4%.

As for `OCNc1ccc(-n2cnc3cc(-c4ccc(O)cc4)ccc32)cc1C(F)(F)F`, the growth is 15.5%.

With `C=C1CCC2C3(C)COC(c4ccc(F)cc4)OC3CCC2(C)C1C/C=C1/C(=O)OCC1O` (stereo unspecified), the growth is -42.3% (active).

Regarding `O=c1[nH]n(C(=S)N/N=C/c2ccccc2Cl)c(=O)c2ccccc12`, the growth was -41.3% (active).

As for `N#Cc1c(-c2cccc(Cl)c2Cl)cc(-c2ccc3ccccc3c2)[nH]c1=O`, the growth was 69.6%.

For the compound `Clc1cccc(Cl)c1/C=C/c1cc(/C=C/c2ccc(Br)cc2)c2ccccc2n1`, the growth was 101%.

Take `CC(C)c1ccc2c(N)c(C(=O)Nc3ccc(C(F)(F)F)cn3)sc2n1`: the growth is 58.7%.

As to `CCN(CC)C(=O)N/C(N)=N/c1nc2ccccc2s1`, the growth was 54%.

For `O=C(COc1ccc(NC(=O)Nc2ccc(Cl)c(Cl)c2)cc1)N=Nc1c(O)[nH]c2ccc([N+](=O)[O-])cc12`, the growth was 88.5%.

Turning to `Cc1cc2c(cc1Cl)C(=O)/C(=C/c1ccc(F)cc1)O2`, the growth is 97.8%.

Regarding `CCCCOc1ccc(NC(=O)c2sc3nc(C)ccc3c2N)cc1`, the growth was 36.7%.

`O=C1Nc2cc(Cl)ccc2/C1=C/c1cccc(OCc2ccccn2)c1`: the growth was 7.16% (active).

On to `NS(=O)(=O)c1ccc(N=Nc2c(O)n(CC(=O)Nc3ccccc3Cl)c3ccccc23)cc1`, for which the growth is 25.1%.

For `O=C(Nc1cccc(-n2cnc3cc(-c4ccc(O)cc4)ccc32)c1)C1CC1`, the growth is 11.9%.

Regarding `C=C1CC[C@@H]2[C@]3(C)COC(c4cn[nH]c4-c4ccc(OC)cc4)O[C@@H]3CC[C@@]2(C)[C@@H]1C/C=C1/C(=O)OCC1O` (stereo partly specified), the growth was -35.3% (active).

Turning to `CC(=O)Nc1ccc(-c2cn(-c3cccc(C(=O)Nc4ccc(N5CCN(C)CC5)cc4)c3)nn2)cn1`, the growth was 91.5%.

The next assay has as its system HT29 colon. Described as above. Conditions: 10 µM unless noted.
Consider `N#Cc1c(-c2ccccc2Cl)cc(-c2c[nH]c3ccccc23)[nH]c1=O`, for which the growth is 107%.

For `CN1CCN(/C(=N\c2sc(-c3ccccc3)nc2-c2ccccc2)c2ccccc2)CC1`, the growth was 9.91% (active).

As to `COc1ccc(-c2cc(C(=O)NCc3ccccc3)nn2-c2ccc(S(C)(=O)=O)cc2)cc1OC`, the growth is 102%.

For the compound `O=C(COc1ccc(NC(=O)Nc2ccc(Cl)c(Cl)c2)cc1)N=Nc1c(O)[nH]c2ccc(Cl)cc12`, the growth is -30.1% (active).

As to `C=C1CC[C@@H]2[C@]3(C)COC(c4cn(-c5ccccc5)nc4-c4ccccc4)O[C@@H]3CC[C@@]2(C)[C@@H]1C/C=C1/C(=O)OC[C@H]1O` (stereo partly specified), the growth was -70.4% (active).

Consider `CC(=O)Nc1cccc(-c2nc3cc(-c4ccc(O)cc4)ccc3n2C)c1`, for which the growth is 62.6%.

Turning to `O=C(/C=C/c1ccc(-c2ccccc2)cc1)c1nc2ccccc2n1Cc1ccc(F)cc1`, the growth is 9.19% (active).

For the compound `Cc1cc2nc3c4ccccc4n(CCNCCN(C)C)c3nc2cc1C`, the growth was -40.1% (active).

Take `c1ccc(-c2csc(Nc3cccc(Nc4nc(-c5ccccc5)cs4)c3)n2)cc1`: the growth was 39.4%.

On to `O=C(N/N=C/c1ccc(-c2ccc(O)cc2)s1)c1[nH]c2ccc(Br)cc2c1-c1ccccc1`, for which the growth is -71.4% (active).

Regarding `COCOc1cc2c(=O)c(C)c(C(=O)N[C@@H](Cc3ccccc3)C(O)C(=O)NCc3ccccc3)oc2cc1OC` (stereo partly specified), the growth is 43.3%.

With `COc1cc2oc(-c3cccc(C(=O)Nc4ccc(Cl)cc4)c3)cc(=O)c2c(OCCNC(=O)[C@@H](N)CCC(=O)O)c1OC`, the growth was 50.6%.

In the case of `Cn1cc(-c2nc(N)nnc2-c2c[nH]c3ccc(Br)cc23)c2cccnc21`, the growth was 23.1%.

For `O=C1c2c(c3c4cc(F)ccc4oc3c3[nH]c4ccc(Br)cc4c23)C(=O)N1O`, the growth was 68.6%.

As for `CCCCNC(=S)Nc1ccc(OCc2nc3ccccc3[nH]2)cc1`, the growth is 50.3%.

Take `COc1cc(-c2ccc(/C=N/NC(=O)c3[nH]c4ccc(Br)cc4c3-c3ccccc3)s2)cc(OC)c1OC`: the growth is 93.6%.

Regarding `C=C1CC[C@@H]2[C@]3(C)COC(c4cn[nH]c4-c4ccc(C)cc4)O[C@@H]3CC[C@@]2(C)[C@@H]1C/C=C1/C(=O)OCC1O` (stereo partly specified), the growth is -6.69% (active).

Regarding `COc1cc2c(c(OC)c1OC)C(=O)CC(c1cccc(NC(=O)c3cc(N)ccc3Cl)c1)O2` (stereo unspecified), the growth is 79.9%.

Take `COc1cc2c(c(OC)c1OC)C(=O)CC(c1cccc(NC(=O)c3cccc(NC(=O)[C@H](C)NC(=O)OC(C)(C)C)c3)c1)O2` (stereo partly specified): the growth is 62.2%.

Consider `C=C1CCC2C3(C)COC(c4cc(F)cc(F)c4)OC3CCC2(C)C1CC(O)C1=CCOC1=O` (stereo unspecified), for which the growth is 27.2%.

Take `O=C(/C=C/c1ccc(O)c(O)c1)NC1CCOC1O` (stereo unspecified): the growth is 113%.

Consider `C/C(=N\N=C1/C(=O)Nc2ccc(Cl)cc21)c1ccc2c(c1)Nc1ccccc1S2`, for which the growth is -31.1% (active).

As for `CC(C)CCNC(=O)N/C(N)=N/c1nc2ccccc2s1`, the growth was 68.8%.

For `OCNc1ccc(-n2cnc3cc(-c4ccc(O)cc4)ccc32)cc1C(F)(F)F`, the growth was 21.2%.

Consider `C=C1CCC2C3(C)COC(c4ccc(F)cc4)OC3CCC2(C)C1C/C=C1/C(=O)OCC1O` (stereo unspecified), for which the growth was -4.77% (active).

With `O=c1[nH]n(C(=S)N/N=C/c2ccccc2Cl)c(=O)c2ccccc12`, the growth is 0.552% (active).

With `N#Cc1c(-c2cccc(Cl)c2Cl)cc(-c2ccc3ccccc3c2)[nH]c1=O`, the growth is 121%.

With `Clc1cccc(Cl)c1/C=C/c1cc(/C=C/c2ccc(Br)cc2)c2ccccc2n1`, the growth is 105%.

Turning to `CC(C)c1ccc2c(N)c(C(=O)Nc3ccc(C(F)(F)F)cn3)sc2n1`, the growth is 69.5%.

In the case of `CCN(CC)C(=O)N/C(N)=N/c1nc2ccccc2s1`, the growth is 62.5%.

Take `O=C(COc1ccc(NC(=O)Nc2ccc(Cl)c(Cl)c2)cc1)N=Nc1c(O)[nH]c2ccc([N+](=O)[O-])cc12`: the growth was 81.6%.

For `Cc1cc2c(cc1Cl)C(=O)/C(=C/c1ccc(F)cc1)O2`, the growth was 102%.

As for `CCCCOc1ccc(NC(=O)c2sc3nc(C)ccc3c2N)cc1`, the growth was 40.2%.

With `O=C1Nc2cc(Cl)ccc2/C1=C/c1cccc(OCc2ccccn2)c1`, the growth was 0.146% (active).

For the compound `NS(=O)(=O)c1ccc(N=Nc2c(O)n(CC(=O)Nc3ccccc3Cl)c3ccccc23)cc1`, the growth is 7.23% (active).

Regarding `O=C(Nc1cccc(-n2cnc3cc(-c4ccc(O)cc4)ccc32)c1)C1CC1`, the growth was 8.01% (active).

Regarding `C=C1CC[C@@H]2[C@]3(C)COC(c4cn[nH]c4-c4ccc(OC)cc4)O[C@@H]3CC[C@@]2(C)[C@@H]1C/C=C1/C(=O)OCC1O` (stereo partly specified), the growth is -26.3% (active).

As to `CC(=O)Nc1ccc(-c2cn(-c3cccc(C(=O)Nc4ccc(N5CCN(C)CC5)cc4)c3)nn2)cn1`, the growth was 6.82% (active).
